Assay results as given in PubChem BioAssay (Tox21).
Inconclusive results are not listed. Entries that show only a call come without a potency. Active and inactive are the calls of the source. Calls come from the whole dose curve.

Experiment: qHTS assay for small molecule agonists of the p53 signaling pathway - cell viability (AID 651633);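 note: p53RE-bla HCT reporter cells with a stable beta-lactamase p53 reporter; nearly all actives have a fitted effect of over 30% in size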
Conditions: p53RE-bla HCT-116 viability, ATP luminescence, 16 h; series mostly up to 83.3 µM
From the text: National Center for Advancing Translational Sciences [NCATS]
NIH Chemical Genomics Center [NCGC]
U.S. Environmental Protection Agency [EPA]
National Institutes of Environmental Health Sciences [NIEHS]
National Toxicology Program [NTP]
U.S. Food and Drug Administration [FDA]
p53, a tumor suppressor protein, is activated following cellular insult, including DNA damage and other cellular stresses. The activation of p53 regulates cell fate by inducing DNA repair, cell cycle arrest, apoptosis, or cellular senescence. The activation of p53, therefore, is a good indicator of DNA damage and other cellular stresses. […] The activation of the reporter gene under culture conditions can be detected by fluorescence intensity. This cell line was used to screen the Tox21 compound library in a 1536-well plate format and to identify agonists that activate the p53 signaling pathway.
Tox21 Assay Protocol Summary:
The p53RE-bla cells were dispensed at 4,000 cells/5 ul/well in 1536-well black wall/clear bottom plates using a Multidrop dispenser. After the assay plates were incubated at a 37 C/5% CO2 incubator for 5 hours, 23 nL of compounds dissolved in DMSO, positive controls or DMSO only was transferred to the assay plate by a pin tool. The plates were incubated at 37 C for 16 hours. After 1 uL of LiveBLAzerTM B/G FRET substrate was added using a Flying Reagent Dispenser, the plates were incubated at room temperature for 2 hours, and fluorescence intensity was measured by an Envision plate reader.
For cell viability readout that measures cytotoxicity, 4 ul/well of CellTiter-Glo reagent was added into the assay plates using a Flying Reagent Dispenser. After 30 min incubation at room temperature, the luminescence intensity in the plates was measured using a ViewLux plate reader.

Compound	Potency
CN1C(=O)CC(c2ccccc2)C1=O (stereo not given)	inactive
FC(F)(F)C(F)(F)C(F)(F)C(F)(F)C(F)(F)C(F)(F)C(F)(F)C(F)(F)Br	inactive
CCOc1ccc(OCC)c(Cl)c1	inactive
CCN(CC)C(=O)N(CC)CC	inactive
C=CCCCCCCCCO	inactive
CC(C)CCCCCCc1ccc(OCCOCCO)cc1	inactive
COc1ccc(Nc2ccc(OC)cc2)cc1	inactive
O=C1N(c2ccccc2)c2ccccc2C1(Cc1ccncc1)Cc1ccncc1	inactive
NCCC(O)(P(=O)(O)O)P(=O)(O)O	inactive
CC(C)NCC(O)COc1ccc(CCOCC2CC2)cc1 (stereo not given)	inactive
OCCN1CCN(CCO)CC1	inactive
O=C(CC(=O)C(F)(F)F)c1ccccc1	inactive
O=CCCc1ccccc1	inactive
OCc1ccccc1O	inactive
CCCNC(C)(C)COC(=O)c1ccccc1	inactive
COc1cc2c(cc1N)oc1ccccc12	inactive
CC(=O)Nc1ccc(C)c(Cl)c1	inactive
O=C1CCC(C2CCCCC2)CC1	inactive
CC(=O)OC(C)OC(C)=O	inactive
CCCN(CCC)C(=O)C(CCC(=O)O)NC(=O)c1ccccc1 (stereo not given)	inactive

Compound	Potency
CC(C)C(=O)OCC(C)(C)C(O)C(C)C (stereo not given)	inactive
CCCCCOc1ccc(C2SC(=O)NC2=O)cc1OCC (stereo not given)	inactive
CC1=C2[C@H](/C=C(\C)C(=O)O)CC[C@@H](C)[C@H]2CC1	inactive
COC(C)CCO (stereo not given)	inactive
C=CCCC=C	inactive
Cc1ccc(C(C)C)cc1O	inactive
NC1=NCC2c3ccccc3Cc3ccccc3N12 (stereo not given)	inactive
CC(C)(CO)[C@@H](O)C(=O)NCCC(=O)O	inactive
CCC1(C)NC(=O)NC1=O (stereo not given)	inactive
COc1cc(Cl)ccc1Cl	inactive
CCC(=O)c1ccc2c(c1)N(CCCN(C)C)c1ccccc1S2	inactive
CCCCN1C[C@H](O)[C@@H](O)[C@H](O)[C@H]1CO	inactive
Cc1ccccc1C(=O)Nc1ccc(C(=O)N2CCCC(O)c3cc(Cl)ccc32)c(C)c1 (stereo not given)	inactive
Cc1ccc([N+](=O)[O-])c(N)c1	inactive
Cc1ncc(CO)c(CN)c1O	inactive
C=CCc1cc(OC)c(O)c(C(=O)NCCO)c1	inactive
N#Cc1ccc(C(c2ccc(C#N)cc2)n2cncn2)cc1	inactive
CCCCCCCCOC(=O)CCCCCCCCC(=O)OCCCCCCCC	inactive
CCN[C@H]1CN(CCCOC)S(=O)(=O)c2sc(S(N)(=O)=O)cc21	inactive
CN(C)C(=O)NC1(c2ccccc2)CCN(CCC[C@]2(c3ccc(Cl)c(Cl)c3)CCCN(C(=O)c3ccccc3)C2)CC1	inactive
